Compound activity (PubChem)
Hits are enriched below; roughly 4.7% of the tested compounds scored in any of these assays.
SUMO HTRF inh: SUMOylation inhibition. 290,000 tested, 0.36% active. P63279. HTRF SUMOylation assay, SAE1/SAE2 + UBC9, in vitro. inhibition, % at 35 µM; in the data active means inhibition above about 50%, passing the limit was not always enough
Efflux pump mplx: blocks antifungal efflux pumps in multiplex yeast assay; inhibition, % at 10 µM; S. cerevisiae Candida pump triplex, Nile Red efflux; 330,000 tested, 0.44% active;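 active means plate passing quality check with inhibition over a set limit, or well fluorescence over plate mean plus 4 SD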;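 further: Nile Red retained in pooled yeast measured as flow cytometry median fluorescence; 0% = buffer negative control and 100% = Enniatin B positive control; higher means more Nile Red kept so more efflux inhibition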
PABP polyA inh: PABP-poly(A) binding inhibition; P11940; PABP-poly(A) RNA binding, fluorescence polarization; 290,000 tested, 1% active; inhibition, % at 35 µM; AID 2014;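 further: calls also rest on retests at 20 µM and on dose response follow-up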
Target sequence (P11940 whole entry, looked up): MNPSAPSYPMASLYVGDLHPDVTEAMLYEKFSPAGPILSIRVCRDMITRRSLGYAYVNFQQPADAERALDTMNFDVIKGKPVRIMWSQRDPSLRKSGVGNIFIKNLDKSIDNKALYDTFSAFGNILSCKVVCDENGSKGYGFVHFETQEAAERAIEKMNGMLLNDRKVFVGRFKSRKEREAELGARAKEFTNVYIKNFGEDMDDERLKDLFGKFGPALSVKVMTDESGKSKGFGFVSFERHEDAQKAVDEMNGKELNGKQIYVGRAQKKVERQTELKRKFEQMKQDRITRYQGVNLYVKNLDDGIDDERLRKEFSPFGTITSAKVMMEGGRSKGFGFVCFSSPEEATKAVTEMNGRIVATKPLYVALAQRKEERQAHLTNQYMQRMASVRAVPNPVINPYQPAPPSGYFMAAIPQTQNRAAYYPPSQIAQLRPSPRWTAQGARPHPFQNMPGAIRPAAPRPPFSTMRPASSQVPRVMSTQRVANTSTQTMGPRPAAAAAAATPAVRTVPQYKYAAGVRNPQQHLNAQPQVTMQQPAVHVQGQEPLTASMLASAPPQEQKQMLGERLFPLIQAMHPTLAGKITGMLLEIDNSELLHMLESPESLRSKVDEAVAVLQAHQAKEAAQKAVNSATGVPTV
eIF4H FP inh: inhibitors of RNA binding by human eIF4H. Q15056. 290,000 tested, 0.94% active. inhibition, % at 35 µM. eIF4H fluorescence polarization binding assay;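 further: calls also rest on retests at 20 µM and on dose response follow-up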
ALR inh: inhibitors of human sulfhydryl oxidase ALR | P55789 | purified ALR, DTT oxidation, H2O2 HRP-luminol luminescence | inhibition, % (test concentration not listed) | 290,000 tested, 3.8% active | AID 485317;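 active means mean replicate inhibition above about 79%, with every replicate also reaching it, limit read from the data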
MLLE-PAM2 inh: inhibitors of microRNA-mediated deadenylation, human PABP1 MLLE binding; P11940; GST-MLLE / FITC-PAM2 fluorescence polarization; inhibition, % at 20 µM; 360,000 tested, 0.36% active; AID 588489; in the data active means inhibition above about 35%, passing the limit was not always enough;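 further: plate controls were DMSO wells with GST-MLLE for no effect and wells lacking GST-MLLE protein for full effect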
Starred values were filed as active, the others as inactive. Unless noted, how the calls were made is not given here.

What do the screens show for `COc1cc(-c2csc(CCn3nc(C)cc3C)n2)cc(OC)c1OC`?
SUMO HTRF inh: 9; Efflux pump mplx: 0; PABP polyA inh: 1; eIF4H FP inh: -1; ALR inh: 99*; MLLE-PAM2 inh: 17

Results for C=CCOc1cccc(C(=O)N2CCCC(Nc3ccc4c(c3)OCCO4)C2)c1 (stereo not given) ?
SUMO HTRF inh: -1; Efflux pump mplx: 0; PABP polyA inh: -3; eIF4H FP inh: -3; ALR inh: 91*; MLLE-PAM2 inh: 11

What do the screens show for `C/C(=N\NC(=O)c1ccc(O)cc1)c1ccc2c(c1)Nc1ccccc1S2`?
SUMO HTRF inh: -15; Efflux pump mplx: 0; PABP polyA inh: -3; eIF4H FP inh: 3; ALR inh: 99*; MLLE-PAM2 inh: -13

Results for COc1ccccc1-c1noc2c1C(=O)N(C(=O)OC(C)(C)C)CC2 ?
MLLE-PAM2 inh: 7

How did Cc1ccc(S(=O)(=O)N(C)C[C@@H]2Oc3ccc(NC(=O)CCC(F)(F)F)cc3CC(=O)N([C@@H](C)CO)C[C@@H]2C)cc1 do in these assays?
Efflux pump mplx: 0; ALR inh: -4; MLLE-PAM2 inh: -2

How did CN1CC(=O)N(CC(=O)Nc2ccc(OCc3ccccc3)cc2)C1=O do in these assays?
Efflux pump mplx: 0; ALR inh: 6; MLLE-PAM2 inh: -52

Results for O=C(CNC(=O)c1ccccc1F)NCCN1C(=O)S/C(=C\c2ccc3c(c2)OCO3)C1=O ?
Efflux pump mplx: 0; MLLE-PAM2 inh: 19

Results for COC(=O)c1ccc(C2C(C(=O)c3cc4ccccc4o3)=C(O)C(=O)N2c2cc(C)on2)cc1 (stereo not given) ?
SUMO HTRF inh: 2; Efflux pump mplx: 0; PABP polyA inh: 46*; eIF4H FP inh: inconclusive; ALR inh: 19; MLLE-PAM2 inh: -35

Results for COc1ccc(NC(=O)N(C)C[C@H]2OCc3cn(nn3)CCCC(=O)N([C@@H](C)CO)C[C@@H]2C)cc1 ?
MLLE-PAM2 inh: -5

What do the screens show for `CCOC(=O)c1sc2nc3c(SCCC(=O)O)cc(C(=O)c4cc(OC)ccc4O)cn3c(=O)c2c1C`?
SUMO HTRF inh: 74*; PABP polyA inh: -2; eIF4H FP inh: 81; MLLE-PAM2 inh: -81

Results for O=Cc1c(Cl)[nH]c(=O)n1-c1ccccc1 ?
SUMO HTRF inh: 8; PABP polyA inh: 53*; eIF4H FP inh: 4; MLLE-PAM2 inh: 5

How did CCN(CC)S(=O)(=O)c1ccc(N2CCOCC2)c(NC(=S)NC(=O)c2ccco2)c1 do in these assays?
SUMO HTRF inh: -5; Efflux pump mplx: 0; PABP polyA inh: 4; eIF4H FP inh: -8; ALR inh: 10; MLLE-PAM2 inh: 37

What do the screens show for `O=C(CSc1nnc(SCc2ccccc2)s1)N/N=C/C=C\c1ccco1`?
SUMO HTRF inh: 71; Efflux pump mplx: 0; PABP polyA inh: 2; eIF4H FP inh: 97; ALR inh: 97*; MLLE-PAM2 inh: -87

How did Nc1nnc(SCc2ccccc2Cl)s1 do in these assays?
SUMO HTRF inh: 13; Efflux pump mplx: 0; PABP polyA inh: 52*; eIF4H FP inh: 7.2*; ALR inh: -6; MLLE-PAM2 inh: 1

How did COc1ccc(-c2csc(NC(=O)CSc3nc(C)cs3)n2)cc1 do in these assays?
Efflux pump mplx: 0; ALR inh: -6; MLLE-PAM2 inh: 14

Results for CC1CCCCN1CC(=O)Nc1ccc2c(c1)OCO2 (stereo not given) ?
Efflux pump mplx: 0; ALR inh: -3; MLLE-PAM2 inh: -13

What do the screens show for `COc1ccc(CC(=O)N/N=C(\C)CC(=O)Nc2ccc(N(C)C)cc2)cc1`?
SUMO HTRF inh: -2; Efflux pump mplx: 0; PABP polyA inh: 22; eIF4H FP inh: 4; ALR inh: 94*; MLLE-PAM2 inh: -10

Results for O=C(O)CSc1c(-c2cccs2)[nH]c2ccccc12 ?
SUMO HTRF inh: -20; Efflux pump mplx: 0; PABP polyA inh: 6; eIF4H FP inh: 10; ALR inh: 99*; MLLE-PAM2 inh: 6

Results for O=C(O)Cn1c2ccccc2c2n[nH]c(=S)nc21 ?
SUMO HTRF inh: 1; Efflux pump mplx: 0; PABP polyA inh: 15; eIF4H FP inh: 13; ALR inh: 45; MLLE-PAM2 inh: 43*

How did C[C@@H]1CN([C@H](C)CO)C(=O)c2c(c3ccccc3n2C)-c2ccccc2CO[C@@H]1CN(C)S(=O)(=O)c1cccs1 do in these assays?
MLLE-PAM2 inh: 28

How did CSc1ccc(S(=O)(=O)NCC(=O)OCC(=O)N2CCCCC2C)cc1[N+](=O)[O-] (stereo not given) do in these assays?
Efflux pump mplx: 0; ALR inh: -8; MLLE-PAM2 inh: -5

How did Cn1ncc(Br)c1NC(=O)c1cc(Cl)cc(Cl)c1 do in these assays?
SUMO HTRF inh: -20; Efflux pump mplx: 0; PABP polyA inh: -4; eIF4H FP inh: 2; MLLE-PAM2 inh: -11

How did Cc1ccc2nc(-c3ccc(N4C(=NC(=O)CCC(=O)O)SC5CS(=O)(=O)CC54)cc3)sc2c1 (stereo not given) do in these assays?
SUMO HTRF inh: 30; Efflux pump mplx: 0; PABP polyA inh: active; eIF4H FP inh: 70*; ALR inh: 33; MLLE-PAM2 inh: -10

How did COc1cc2c3c(c1OC)C(=O)CC3CCCC2 (stereo not given) do in these assays?
MLLE-PAM2 inh: -5

What do the screens show for `COc1ccc(CNc2nc(S(=O)(=O)c3ccccc3)c(Cl)s2)cc1OC`?
SUMO HTRF inh: -10; Efflux pump mplx: 0; PABP polyA inh: 24*; eIF4H FP inh: 54*; ALR inh: -2; MLLE-PAM2 inh: -15

Results for Cc1cc(NC(=O)CSc2nc(CCC3CCCC3)nc3ccccc23)no1 ?
SUMO HTRF inh: -4; Efflux pump mplx: 0; PABP polyA inh: 4; eIF4H FP inh: 47; ALR inh: 97*; MLLE-PAM2 inh: 24

How did C=CCn1c(SCC(=O)c2cccs2)nnc1-c1cccc(OC)c1 do in these assays?
SUMO HTRF inh: 8; Efflux pump mplx: 0; PABP polyA inh: -1; eIF4H FP inh: -6; ALR inh: 93*; MLLE-PAM2 inh: -61

How did COc1cccc(-c2cnc3c(NC(C)=O)cc(-c4ccc(S(C)(=O)=O)cc4)cn23)c1 do in these assays?
MLLE-PAM2 inh: -19

Results for CCN1C/C(=C/c2cccs2)c2nc3ccccc3c(C(=O)O)c2C1 ?
SUMO HTRF inh: 15; Efflux pump mplx: 0; PABP polyA inh: 72*; eIF4H FP inh: 62*; ALR inh: 10; MLLE-PAM2 inh: 46

What do the screens show for `O=[n+]1cc(-c2ccccc2)n([O-])c2c1CCCCC2`?
SUMO HTRF inh: -2; Efflux pump mplx: 0; PABP polyA inh: -3; eIF4H FP inh: -1; ALR inh: -13; MLLE-PAM2 inh: 4

How did COc1ccc(/C=N\Nc2ccccc2[N+](=O)[O-])c(C(=O)O)c1OC do in these assays?
SUMO HTRF inh: 11; Efflux pump mplx: 0; PABP polyA inh: 11; eIF4H FP inh: 3; MLLE-PAM2 inh: -1
